The values that follow come from PubChem BioAssay AID651820 (National Center for Advancing Translational Sciences (NCATS), 2012).

Among all 340,000 compounds or so, about 12,000 (3.5%) were called active. Another 18% or so got no clear call; they are omitted. The call rests on the fitted dose curve; in most records, active means well fitted inhibition curve with a large enough effect; inconclusive means small, poorly fitted or top-dose-only effect, or another doubt; inactive means no such curve, though single readings can be large or run the other way. Many of the other results were omitted from the sample, so actives are more common in it than they were.
On the % scale 0 is the no-effect control and ±100 the full control effect; potency means the concentration at half of the fitted maximal effect.

The assay can be described thus: qHTS Assay for Inhibitors of Hepatitis C Virus (HCV). As to conditions: Huh7.5.1 HCVcc-Cre infection, luciferase reporter, 44 h; series mostly up to 41.8 µM; activity change, negative = inhibition: at the top concentration. Put shortly:
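Infectious HCV cell culture screen: compound-treated cells (1,000/well, pre-plated 4 h) are infected with HCVcc-Cre at roughly 0.5 moi and grown 44 h. Infection is quantified by luciferase signal after 15 min substrate incubation at room temperature.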
`O=C(NCCS(=O)(=O)NCc1ccc(F)cc1)c1ccccc1`: the activity change, negative = inhibition was -2.73% [at 8.37 µM] (inactive).
Still for that read-out and setting: in the case of `COc1ccccc1OCC(O)CN1CCOCC1` (configuration not stated) it was 27.6% (inactive); in that of `COc1ccc2oc(C(=O)N(CC(C)C)C3CCS(=O)(=O)C3)c(C)c2c1` (configuration not stated), -5.42% (inactive); in that of `CC(=O)NC12CC3CC(C1)CC(C(=O)N1CCN(S(=O)(=O)c4cccs4)CC1)(C3)C2`, -4.83% (inactive).
On the same count and under the same terms, in the case of `CC(CNC(=O)Cn1cnc2c(OCc3ccccc3)ncnc21)c1ccccc1` (configuration not stated) it was 2.55% (inactive); in that of `O=C(c1ccccc1)c1ccc(OCC(O)CN2CCCC2)cc1` (configuration not stated), 2.19% (inactive); in that of `CCOc1ccc(C(O)Cc2nc3ccccc3n2C)cc1` (configuration not stated), 11.1% (inactive).
On to `O=C(NN=Cc1ccc([N+](=O)[O-])cc1)C1CC1`, for which the “activity change, negative = inhibition” value was -21.8% (inactive).
Take `CCNC(=O)c1c(O)c2cccc3c2n(c1=O)CC3`: the “activity change, negative = inhibition” value is 11.3% (inactive).
Still for that read-out and setting: the figure for `O=C(COC(=O)c1ccc2ncsc2c1)Nc1ccc(Cl)cc1` is 7.39% (inactive); for `CSCc1cc(N2CCOCC2)nc(SCc2ccc(Cl)cc2Cl)n1` it is -16.6% (inactive); for `O=C(COc1coc(CN2CCN(c3ccccc3F)CC2)cc1=O)N1CCc2ccccc21` it is 13.6% [at 8.37 µM] (inactive).
Regarding `CC(C)CC[n+]1ccn(C2=C([O-])c3ccccc3C(=O)/C2=N\S(=O)(=O)c2ccccc2)c1`, the Potency was 10 µM (active).
In the case of `O=C(O)C1CCN(S(=O)(=O)N2CCOCC2)CC1`, the Potency is 22.4 µM (active).
Take `O=C(NCCCN1CCOCC1)c1cc(-c2cccc(O)c2)on1`: the “activity change, negative = inhibition” value is 11.8% (inactive).
`O=C(c1ccccc1)c1ccc(C(=O)N2CCN(c3ccccc3)CC2)cc1`: the “activity change, negative = inhibition” value was -4.67% (inactive).
Same read-out and setting: in the case of `CN(c1ccccc1)S(=O)(=O)c1cccc(C(=O)NNC(=O)c2ccncc2)c1` it was -10.3% [at 8.37 µM] (inactive).
Consider `Cc1ccc(-c2nn(-c3ccccc3)cc2C(=O)NC2CCC(O)CC2)cc1` (configuration not stated), for which the “activity change, negative = inhibition” value was -28.6% (inactive).
As to `COc1ccc(CCN(C)C(=O)C2CCCN(Cc3ccc(OC)c(OC)c3)C2)cc1OC` (configuration not stated), the “activity change, negative = inhibition” value was 2.61% (inactive).
Same read-out and setting: in the case of `O=C(c1ccccc1[N+](=O)[O-])N1CCC2(CC1)OCCO2` it was 17.8% (inactive); in that of `COC(=O)c1sc2ncccc2c1OCc1ccc(Cl)cc1Cl`, -19.7% (inactive); in that of `CCS(=O)(=O)N1CCCC(C(=O)NCc2ccc(C)cc2)C1` (configuration not stated), 7.32% (inactive).
With `Clc1ccc2c(c1)C1=C(C(c3ccncc3)O2)C(c2ccc(Br)cc2)n2ncnc2N1` (configuration not stated), the Potency is 12.6 µM (active).
Regarding `S=c1[nH]c2ccccc2c2ccccc12`, the Potency was 11.2 µM (active).
Consider `CN(C)C(=O)N=NC(=O)N(C)C`, for which the “activity change, negative = inhibition” value was 2.13% (inactive).
Same read-out and setting: the figure for `Cn1c(=O)c(Sc2ccc(Cl)cc2)c(O)c2ccccc21` is 10.3% (inactive).
Regarding `Cc1c(-c2cccc(Cl)c2)nc2ccccc2c1C(=O)OCC(=O)N(C)C1CCS(=O)(=O)C1` (configuration not stated), the Potency is 3.55 µM (active).
Turning to `COc1ccccc1-n1cnc2cc(C(=O)NCC3CCCO3)ccc21` (configuration not stated), the “activity change, negative = inhibition” value was 4.92% (inactive).
The same measure, in the same setting: in the case of `COc1ccc(Sc2nc(-c3ccccc3)ncc2OC)cc1` it was -21.6% (inactive).
For the molecule `CC(OC(=O)Cc1ccc(F)cc1)C(=O)N1CCc2ccccc21` (configuration not stated), the “activity change, negative = inhibition” value is 13.6% (inactive).
On the same count and under the same terms, in the case of `Cc1ccc(S(=O)(=O)c2cc3c(=O)n4cccc(C)c4nc3n(CCc3ccccc3)c2=N)cc1C` it was 8.56% (inactive).
Turning to `Cc1ccc(C2(C)NC(=O)N(CC(=O)N3CC(=O)Nc4ccccc43)C2=O)cc1` (configuration not stated), the “activity change, negative = inhibition” value was 13.9% (inactive).
On the same count and under the same terms, the figure for `Cc1cccc(NC(=O)CN2CCN(CC(=O)NCC3(N4CCCCC4)CCCCC3)CC2)c1C` is 6.26% (inactive).
In the case of `CCS(=O)(=O)NCCc1ccc(OC)c(OC)c1`, the “activity change, negative = inhibition” value is -0.766% (inactive).
`CCC1CCCCN1CCCNC(=O)c1cc2c(Cl)nc3ccccc3c2s1` (configuration not stated): the Potency is 8.91 µM (active).
Consider `COc1ccc(OC)c(NC(=O)c2sc3nc(C)cc(C)c3c2N)c1`, for which the “activity change, negative = inhibition” value is 20.2% (inactive).
Still for that read-out and setting: in the case of `O=C(CSc1ncnc2sccc12)NC1CCS(=O)(=O)C1` (configuration not stated) it was 12.8% (inactive); in that of `COc1cc2[nH]c(O)c(C=O)c2cc1OC`, 7.9% (inactive).
The same measure, in the same setting: the figure for `O=C(CN1CCN(c2ccccn2)CC1)Nc1ccc(Br)cc1` is 3.8% (inactive).
For `CCCn1nnc2sc3c(c2c1=O)CCC(C)C3` (configuration not stated), the “activity change, negative = inhibition” value was 0.285% (inactive).
Still for that read-out and setting: the figure for `CCCn1c(N)c(N(CCOC)C(=O)C2CCCC2)c(=O)[nH]c1=O` is 11.3% (inactive).
For the molecule `Cc1ccc(C(=O)c2ccc(N3CCN(C)CC3)c([N+](=O)[O-])c2)cc1`, the Potency was 10 µM (active).
Take `NS(=O)(=O)c1ccc(CCNC(=O)CCCn2c(SCC(=O)N3CCCC3)nc3ccsc3c2=O)cc1`: the Potency is 2 µM (active).
Consider `COc1ccc(/C=C2/C(=O)N(c3ccccc3)N=C2C)c(OC)c1`, for which the “activity change, negative = inhibition” value was 19% (inactive).
Still for that read-out and setting: the figure for `N#Cc1ccc(CN2CCN(CC(=O)Nc3ccccc3C(=O)NC3CC3)CC2)cc1` is -0.21% (inactive); for `OC(Cn1c2ccccc2c2ccccc21)C[n+]1ccccc1` (configuration not stated) it is -23.1% (inactive).
Regarding `CC(C)(C)C(=O)OCc1nc(-c2ccc(O)c(O)c2)cs1`, the “activity change, negative = inhibition” value was -67.3% (inactive).
As for `COc1ccc(CNC(=O)CN2C(=O)NC3(CCCc4sccc43)C2=O)cc1` (configuration not stated), the “activity change, negative = inhibition” value was 7.77% (inactive).
Same read-out and setting: the figure for `CN1C(c2ccc(F)cc2)=CS/C1=C(/C#N)c1nnc2n1-c1ccccc1SC2` is 6.19% (inactive).
On the same count and under the same terms, the figure for `CCN(CC(=O)Nc1ccccc1C(F)(F)F)C(=O)CSCc1c(C)noc1C` is 1.18% (inactive).
For `COc1cccc(CC(=O)Nc2nc(-c3ccc(OC)c(OC)c3)cs2)c1`, the Potency was 12.6 µM (active).
Consider `OC(c1ccccc1)C(CN1CCOCC1)c1ccccc1` (configuration not stated), for which the Potency is 12.6 µM (active).
Take `CC(C)(CNC(=O)c1ccc(Cl)c(S(=O)(=O)N2CCc3ccccc3C2)c1)N1CCOCC1`: the Potency was 7.08 µM (active).
For the molecule `Cc1cccc(OCC(O)Cn2c(=N)n(CCN3CCOCC3)c3ccccc32)c1` (configuration not stated), the “activity change, negative = inhibition” value was -11.5% (inactive).
Turning to `CC(=O)c1c(C)[nH]c(C(=O)N2CCN(S(=O)(=O)c3ccc(F)c(F)c3)CC2)c1C`, the “activity change, negative = inhibition” value is 19.1% (inactive).
The same measure, in the same setting: in the case of `Cc1ccc(NC(=O)CN2CCc3ccccc3C2)cc1` it was -2.8% (inactive).
In the case of `CCN(CC)CCCNC(=O)c1c(O)c2cc(F)cc3c2n(c1=O)C(C)CC3` (configuration not stated), the Potency is 10 µM (active).
On to `CC(C)c1ccc(/C=C/C(=O)NCCCN2CCOCC2)cc1`, for which the “activity change, negative = inhibition” value was 18.6% (inactive).
`NC(=O)C1(Nc2ccccc2Cl)CCCC1`: the “activity change, negative = inhibition” value was -11.2% (inactive).
The same measure, in the same setting: in the case of `COC(=O)C1=C(C)NC(=S)NC1c1ccc(OCC(=O)N2CC(C)OC(C)C2)c(OC)c1` (configuration not stated) it was 10.3% (inactive); in that of `COC(=O)c1ccc(SCc2ccccc2)nc1`, 4.39% (inactive).
Still for that read-out and setting: the figure for `CCCc1cc(=O)[nH]c2nnc(SCC(=O)Nc3nnc(SCC)s3)n12` is 13.1% (inactive).
